Experimental findings from PubChem BioAssay (EPA / NIEHS) are described below.

Several values for one entry are separate records, joined by “and”; a condition that tells them apart may be missing. Identical values can stand only once. Inconclusive results are not listed. Some compounds were tested as several samples or in several runs, with calls that do not always agree. Activity calls are given as the source filed them. How the source made its calls: active means hit-call score of the fitted dose curve at least 0.9, where 1 is the maximum; inconclusive means response in the unintended direction; inactive means score below 0.9.

Assay [1] addresses rat CYP2A2, Cyp2a2 (gene 24895) (UniProt P15149). The assay can be described thus: NVS_ADME_rCYP2A2: NovaScreen (NVS) CYP450-related Enzyme Activity (ADME) Assay for rat CYP2A2 (AID 2283116). The gist of the method: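 Cell-free recombinant rat CYP2A2 activity with fluorogenic substrate, fluorescence read 0.2 h after dosing. Chemicals screened at 10 uM in duplicate, hits then run in concentration-response up to 20 uM; signal loss versus acetonitrile baseline.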

For assay [2], the target named is rat CYP2C11, Cyp2c11 (gene 29277) (UniProt P08683). The assay can be described thus: NVS_ADME_rCYP2C11: NovaScreen (NVS) CYP450-related Enzyme Activity (ADME) Assay for rat CYP2C11 (AID 2283118). The gist of the method:
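Cell-free recombinant rat enzyme with fluorescent substrate; readout 0.33 h after dosing, loss of signal versus acetonitrile control. Initial duplicate single-point at 10 uM; actives rerun in concentration series.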

Another assay concerns rat CYP2C6, gene 293989. As to the kind of experiment: NVS_ADME_rCYP2C6: NovaScreen (NVS) CYP450-related Enzyme Activity (ADME) Assay for rat CYP2C6 (AID 2283120). The gist of the method: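 Cell-free recombinant rat CYP2C6 with fluorogenic substrate, read by fluorescence 1 h after dosing; acetonitrile as negative control. Primary screen at 10 uM in duplicate, actives then in concentration-response up to 20 uM.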

Another assay relates to rat CYP3A1, gene 25642. The assay can be described thus: NVS_ADME_rCYP3A1: NovaScreen (NVS) CYP450-related Enzyme Activity (ADME) Assay for rat CYP3A1 (AID 2283126). The method, boiled down:
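Cell-free recombinant CYP assay with fluorescent substrate, read 0.5 h after dosing. Screened at 10 uM in duplicate, hits at up to 20 uM in concentration-response; loss of signal versus acetonitrile baseline.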

The target of assay [3] is rat CYP3A2, Cyp3a2 (gene 266682) (UniProt P05183). As to the kind of experiment: NVS_ADME_rCYP3A2: NovaScreen (NVS) CYP450-related Enzyme Activity (ADME) Assay for rat CYP3A2 (AID 2283128). The gist of the method: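 Cell-free rat CYP3A2 enzyme assay with fluorescent substrate, read 0.5 h after dosing. Primary duplicate screen at 10 uM; actives run in concentration-response up to 20 uM, relative to acetonitrile baseline.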

The target of assay [4] is human Acid Phosphatase 1 (ACP1), ACP1 (gene 52) (UniProt P24666). The assay can be described thus: NVS_ENZ_hACP1: NovaScreen (NVS) Enzymatic Assay for human Acid Phosphatase 1 (ACP1) (AID 2283136). The method, boiled down:
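Recombinant enzyme expressed in Sf9 cells, tested cell-free; activity read by fluorescence with electrophoretic mobility shift separation of substrate and product, 1.5 h after dosing. Primary screen in duplicate at 25 uM, actives then run in concentration series; loss of signal versus DMSO.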

Sequence of rat CYP2C11, Cyp2c11 (gene 29277) (P08683 whole entry, looked up): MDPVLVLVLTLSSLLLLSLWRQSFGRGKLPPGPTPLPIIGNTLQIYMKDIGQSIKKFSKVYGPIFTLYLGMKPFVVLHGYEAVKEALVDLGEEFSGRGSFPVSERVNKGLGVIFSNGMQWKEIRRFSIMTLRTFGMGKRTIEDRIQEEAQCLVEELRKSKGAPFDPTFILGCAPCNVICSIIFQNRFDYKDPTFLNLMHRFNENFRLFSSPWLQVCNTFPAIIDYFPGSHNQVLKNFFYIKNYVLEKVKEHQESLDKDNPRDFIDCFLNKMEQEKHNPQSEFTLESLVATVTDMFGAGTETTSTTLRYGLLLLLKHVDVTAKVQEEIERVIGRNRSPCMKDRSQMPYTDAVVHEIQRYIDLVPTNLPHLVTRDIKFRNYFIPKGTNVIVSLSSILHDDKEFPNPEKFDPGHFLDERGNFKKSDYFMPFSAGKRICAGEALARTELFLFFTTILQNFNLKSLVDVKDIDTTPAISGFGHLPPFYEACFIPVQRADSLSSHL
Sequence of rat CYP2A2, Cyp2a2 (gene 24895) (P15149 whole entry, looked up): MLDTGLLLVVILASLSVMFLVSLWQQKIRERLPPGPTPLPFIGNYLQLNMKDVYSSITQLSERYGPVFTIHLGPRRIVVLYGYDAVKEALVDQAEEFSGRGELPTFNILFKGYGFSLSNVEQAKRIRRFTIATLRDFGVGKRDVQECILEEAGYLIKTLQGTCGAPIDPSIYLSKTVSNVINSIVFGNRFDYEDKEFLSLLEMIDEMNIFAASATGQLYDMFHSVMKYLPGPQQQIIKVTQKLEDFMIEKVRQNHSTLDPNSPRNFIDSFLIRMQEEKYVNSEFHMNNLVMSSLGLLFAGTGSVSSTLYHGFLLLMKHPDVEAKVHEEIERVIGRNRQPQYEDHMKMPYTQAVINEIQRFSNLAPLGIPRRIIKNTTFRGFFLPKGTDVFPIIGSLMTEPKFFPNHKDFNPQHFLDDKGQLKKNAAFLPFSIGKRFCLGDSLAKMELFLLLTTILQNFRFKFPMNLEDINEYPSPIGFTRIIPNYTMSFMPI
Sequence of human Acid Phosphatase 1 (ACP1), ACP1 (gene 52) (P24666 whole entry, looked up): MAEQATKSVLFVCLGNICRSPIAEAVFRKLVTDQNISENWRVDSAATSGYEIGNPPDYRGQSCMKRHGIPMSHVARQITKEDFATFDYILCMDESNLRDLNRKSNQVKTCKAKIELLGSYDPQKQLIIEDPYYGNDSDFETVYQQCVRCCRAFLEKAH
Sequence of rat CYP3A2, Cyp3a2 (gene 266682) (P05183 whole entry, looked up): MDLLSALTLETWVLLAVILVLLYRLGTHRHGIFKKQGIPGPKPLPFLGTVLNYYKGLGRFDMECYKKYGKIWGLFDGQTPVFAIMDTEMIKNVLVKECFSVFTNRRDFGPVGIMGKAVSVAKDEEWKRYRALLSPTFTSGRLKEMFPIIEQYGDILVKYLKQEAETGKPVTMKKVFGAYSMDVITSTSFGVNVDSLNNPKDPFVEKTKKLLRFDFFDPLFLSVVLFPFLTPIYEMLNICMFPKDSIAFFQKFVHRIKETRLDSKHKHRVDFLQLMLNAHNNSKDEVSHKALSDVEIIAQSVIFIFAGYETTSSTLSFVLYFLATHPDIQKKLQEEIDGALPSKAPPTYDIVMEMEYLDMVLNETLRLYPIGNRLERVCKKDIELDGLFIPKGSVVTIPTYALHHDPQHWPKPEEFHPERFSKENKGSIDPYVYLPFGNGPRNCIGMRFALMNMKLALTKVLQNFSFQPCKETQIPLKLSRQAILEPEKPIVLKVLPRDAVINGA

A word on the AC50: it is the midpoint of the concentration-response curve, whichever way the signal moves. On to `CCN(CC)CCOc1ccc(C(=C(Cl)c2ccccc2)c2ccccc2)cc1`, for which the concentration at half-maximal activity (AC50) in assay [1] was 3.22 µM (active) and 5.8 µM (active); in assay [2], 6.05 µM (active) and 5 µM (active) and 325 nM (active); in the assay on rat CYP2C6, gene 293989, 4.06 µM (active) and 3.54 µM (active) and 4.76 µM (active); with rat CYP3A1, gene 25642, 6.26 µM (active). Also, the call in assay [1] was inactive.
In the case of `CC(=O)O[C@]1(C(C)=O)CC[C@H]2[C@@H]3C=C(Cl)C4=CC(=O)[C@@H]5C[C@@H]5[C@]4(C)[C@H]3CC[C@@]21C`, the half-maximal activity concentration (AC50) was 832 nM (active) and 2.03 µM (active) and 1.28 µM (active) in assay [1]; 1.2 µM (active) in the assay on rat CYP3A1, gene 25642; 1.42 µM (active) in assay [3].
For `COc1ccc(OC(F)(F)F)cc1CN[C@H]1CCCN[C@H]1c1ccccc1`, the result in assay [4] was inactive.
